Source: PubChem BioAssay AID1159580 (chemical genetic matrix, 2015)
About 2,000 (36%) of roughly 5,500 compounds were called active. Another 18% or so got no clear call; they are omitted. Cut-off read from the data, not from the text of the source: active = normalized growth mostly below about 0.91 (no sharp cut-off); inconclusive = no clear call, values can overlap the other calls; inactive = mostly above about 0.92. The list shows a part of the results.

Experiment: chemical genetic growth profiling, strain panel (AID 1159580);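 note: tested at 20 µM; growth read once vehicle control cultures reached saturation at 30 °C; 1 = growth at the plate median or of vehicle wells; lower values mean less growth of the strain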
Details: S. cerevisiae deletion strains, growth OD

Measured: normalized growth

CO[C@H]1[C@@H](O)[C@@H](C)O[C@H](O[C@H]2CCC3(C)C4CCC5(C)[C@@H](C6=CC(=O)OC6)CC[C@]5(O)[C@@H]4CC[C@]3(O)C2)[C@@H]1O (stereo not given in full)
inactive: locus YAL021C, strain ccr4, stronger effect = lower value 0.993 | locus YAL026C, strain drs2, stronger effect = lower value 1.04 | locus YAL030W, strain snc1, stronger effect = lower value 1.03 | locus YBL061C, strain skt5, stronger effect = lower value 1.05 | locus YBR009C, strain hhf1, stronger effect = lower value 1.02 | locus YBR023C, strain chs3, stronger effect = lower value 1.03 | locus YBR171W, strain sec66, stronger effect = lower value 1.03 | locus YBR231C, strain swc5, stronger effect = lower value 1.02 | locus YBR279W, strain paf1, stronger effect = lower value 1.02 | locus YCL011C, strain gbp2, stronger effect = lower value 1.03 | locus YCL016C, strain dcc1, stronger effect = lower value 1.02 | locus YCL061C, strain MRC1, stronger effect = lower value 1.02 | locus YCL069W, strain vba3, stronger effect = lower value 1.02 | locus YCR088W, strain abp1, stronger effect = lower value 1.02 | locus YDL005C, strain med2, stronger effect = lower value 1.03 | locus YDL040C, strain nat1, stronger effect = lower value 1 | locus YDR001C, strain nth1, stronger effect = lower value 1.02 | locus YDR069C, strain doa4, stronger effect = lower value 1.03 | locus YDR137W, strain rgp1, stronger effect = lower value 1.04 | locus YDR159W, strain sac3, stronger effect = lower value 1.04 | locus YDR195W, strain ref2 1.01 | locus YDR297W, strain sur2, stronger effect = lower value 1.04 | locus YDR334W, strain swr1, stronger effect = lower value 1.02 | locus YDR335W, strain msn5, stronger effect = lower value 1.02 | locus YDR392W, strain spt3, stronger effect = lower value 1.02 | locus YEL003W, strain gim4, stronger effect = lower value 1.02 | locus YEL037C, strain rad23, stronger effect = lower value 1.02 | locus YEL061C, strain CIN8 (second series), stronger effect = lower value 1.02 | locus YER015W, strain faa2, stronger effect = lower value 1.02 | locus YER016W, strain bim1, stronger effect = lower value 1.02 | locus YER111C, strain swi4, stronger effect = lower value 1.03 | locus YER155C, strain BEM2 (second series), stronger effect = lower value 1.04 | locus YFR010W, strain ubp6, stronger effect = lower value 1.04 | locus YGL167C, strain pmr1, stronger effect = lower value 1.03 | locus YGL173C, strain kem1, stronger effect = lower value 1.04 | locus YGL227W, strain vid30, stronger effect = lower value 1.01 | locus YGL240W, strain doc1, stronger effect = lower value 1.04 | locus YGL253W, strain hxk2, stronger effect = lower value 1.03 | locus YHR013C, strain ard1, stronger effect = lower value 1.04 | locus YHR027C, strain rpn1, stronger effect = lower value 1.05 | locus YHR030C, strain SLT2, stronger effect = lower value 1.05 | locus YHR079C, strain IRE1, stronger effect = lower value 1.08 | locus YHR142W, strain chs7, stronger effect = lower value 1.03 | locus YJL092W, strain hpr5, stronger effect = lower value 1.02 | locus YJL095W, strain BCK1 (second series), stronger effect = lower value 1.02 | locus YJL095W, strain BCK1, stronger effect = lower value 1.04 | locus YJL115W, strain asf1, stronger effect = lower value 1.04 | locus YJL129C, strain trk1, stronger effect = lower value 1.03 | locus YJL154C, strain vps35, stronger effect = lower value 1.02 | locus YJL164C, strain tpk1, stronger effect = lower value 1.01 | locus YJL166W, strain qcr8, stronger effect = lower value 1.03 | locus YJL187C, strain SWE1, stronger effect = lower value 1.03 | locus YJR066W, strain TOR1, stronger effect = lower value 1.01 | locus YKL160W, strain elf1, stronger effect = lower value 1.01 | locus YKR026C, strain gcn3, stronger effect = lower value 1.02 | locus YKR091W, strain srl3, stronger effect = lower value 1.02 | locus YLL001W, strain dnm1, stronger effect = lower value 1.03 | locus YLL026W, stronger effect = lower value 1.03 | locus YLL041C, strain sdh2, stronger effect = lower value 1.02 | locus YLR027C, strain aat2, stronger effect = lower value 1 | locus YLR113W, strain HOG1, stronger effect = lower value 0.976 | locus YLR221C, strain rsa3, stronger effect = lower value 1.03 | locus YLR258W, strain gsy2, stronger effect = lower value 1 | locus YLR262C, strain YPT6 (second series), stronger effect = lower value 1.03 | locus YLR320W, strain mms22, stronger effect = lower value 1.03 | locus YLR342W, strain FKS1, stronger effect = lower value 1.03 | locus YLR357W, strain rsc2, stronger effect = lower value 1.06 | locus YLR370C, strain arc18, stronger effect = lower value 1.01 | locus YLR384C, strain iki3, stronger effect = lower value 1.04 | locus YML120C, strain ndi1, stronger effect = lower value 1.01 | locus YMR058W, strain fet3, stronger effect = lower value 1.03 | locus YMR125W, strain sto1, stronger effect = lower value 1.03 | locus YMR129W, stronger effect = lower value 1.02 | locus YMR205C, strain PFK2, stronger effect = lower value 1.06 | locus YMR231W, strain pep5, stronger effect = lower value 1 | locus YNL071W, strain lat1, stronger effect = lower value 1.02 | locus YNL183C, strain NPR1, stronger effect = lower value 1 | locus YNL209W, strain ssb2, stronger effect = lower value 1.02 | locus YNL248C, strain rpa49, stronger effect = lower value 1.03 | locus YNL322C, strain KRE1 (second series), stronger effect = lower value 1.02 | locus YNR049C, strain mso1, stronger effect = lower value 1.04 | locus YOR001W, strain rrp6, stronger effect = lower value 1.03 | locus YOR070C, strain gyp1, stronger effect = lower value 1.02 | locus YOR080W, strain dia2, stronger effect = lower value 1.04 | locus YOR083W, strain WHI5, stronger effect = lower value 1.02 | locus YOR106W, strain vam3, stronger effect = lower value 1.03 | locus YOR231W, strain MKK1, stronger effect = lower value 1.04 | locus YOR265W, strain rbl2, stronger effect = lower value 1.04 | locus YOR270C, strain vph1, stronger effect = lower value 1.08 | locus YOR290C, strain snf2, stronger effect = lower value 1.01 | locus YPL051W, strain arl3, stronger effect = lower value 1.01 | locus YPL078C, strain atp4, stronger effect = lower value 1.02 | locus YPL106C, strain sse1, stronger effect = lower value 1.02 | locus YPL240C, strain hsp82, stronger effect = lower value 1.01 | locus YPL256C, strain CLN2, stronger effect = lower value 1.08
